# TMEM16A act – activates or potentiates the mouse TMEM16A chloride channel; Q8BHY3; HEK293 TMEM16A/YFP-H148Q/I152L, iodide quench fluorescence; stronger effect = lower value; B-score at 10 µM; hit rate 0.3% among 340,000; AID 623877;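 active = fluorescence-ratio B-score plate-corrected deviation score at least 3 library SD below zero, with starting fluorescence score within 5 deviations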;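 also: channel opened by trigger with iodide after compound preincubation; score built on the fluorescence ratio of max minus min over baseline; more negative score means more quench and so TMEM16A activation or potentiation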
# TMEM16A inh – mouse TMEM16A channel inhibition, primary screen. Q8BHY3. HEK293 TMEM16A/YFP iodide influx fluorescence, ionomycin. normalized B-score (activity score, 25-100; higher = stronger inhibition) at 10 µM. hit rate 1.2% among 310,000;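 active = ratio plate-corrected score three or more library SD toward inhibition, starting fluorescence score within five deviations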;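 also: score derived from kinetic fluorescence span divided by baseline fluorescence per well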
# DAGLB inh – blocks human DAGLB lipase activity; HEK293T DAGLB membrane lysate, EnzChek fluorogenic substrate; inhibition, % at 5.17 µM; hit rate 0.059% among 340,000; in the data active = inhibition above about 34%;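 also: 0% = enzyme with vehicle and 100% = wells lacking enzyme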
# iPSC survival up – enhancers of human iPSC single-cell survival. hiPSC single-cell survival, ATPlite luminescence; 100% = ROCK inhibitor wells, 0% = DMSO. survival enhancement, % at 20 µM. hit rate 0.044% among 360,000. AID 602274; in the data active = survival enhancement above about 18%;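 also: cells exposed to compounds for 16 hours before the ATP read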
# ABCB6 inh 2 – inhibitors of human ABC transporter ABCB6. Q9NP58. K562-ABCB6 porphyrin accumulation, flow cytometry, 1 h; stronger effect = lower value. fluorescence ratio to DMSO, % at 10 µM. hit rate 0.19% among 360,000. AID 602162;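 active = fluorescence ratio to DMSO below 75%, the collection mean minus 3 SD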;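 also: signal is porphyrin accumulated inside mitochondria; 100% equals median channel fluorescence of DMSO control wells; lower ratio means ABCB6 inhibition with less porphyrin fluorescence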
# Target sequence (Q9NP58 whole entry, looked up): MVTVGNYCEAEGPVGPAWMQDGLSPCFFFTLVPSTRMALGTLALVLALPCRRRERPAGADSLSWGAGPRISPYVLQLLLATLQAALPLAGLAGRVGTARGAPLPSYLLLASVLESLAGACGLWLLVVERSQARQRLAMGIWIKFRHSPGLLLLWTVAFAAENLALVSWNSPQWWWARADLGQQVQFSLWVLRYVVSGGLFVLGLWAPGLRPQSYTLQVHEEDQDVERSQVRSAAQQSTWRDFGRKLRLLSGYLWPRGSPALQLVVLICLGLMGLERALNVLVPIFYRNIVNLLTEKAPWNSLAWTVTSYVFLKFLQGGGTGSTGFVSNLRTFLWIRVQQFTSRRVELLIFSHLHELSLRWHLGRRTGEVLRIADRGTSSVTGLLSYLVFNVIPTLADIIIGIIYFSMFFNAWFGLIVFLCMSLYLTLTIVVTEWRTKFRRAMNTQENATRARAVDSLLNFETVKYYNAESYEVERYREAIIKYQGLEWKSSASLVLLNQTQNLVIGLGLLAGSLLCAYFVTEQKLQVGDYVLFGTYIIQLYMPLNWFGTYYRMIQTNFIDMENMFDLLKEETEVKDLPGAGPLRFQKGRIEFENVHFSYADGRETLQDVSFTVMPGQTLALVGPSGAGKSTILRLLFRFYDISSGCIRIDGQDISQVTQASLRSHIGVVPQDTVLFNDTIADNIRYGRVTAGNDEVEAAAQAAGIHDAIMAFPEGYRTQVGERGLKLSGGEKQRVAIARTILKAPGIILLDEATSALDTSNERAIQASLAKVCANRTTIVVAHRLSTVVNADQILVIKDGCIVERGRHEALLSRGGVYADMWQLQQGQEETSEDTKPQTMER
# TMEM16A reconf – re-confirmation of mouse TMEM16A chloride channel inhibitors. HEK293 TMEM16A/YFP-H148Q, iodide quench fluorescence; ionomycin added to raise cell calcium. hit rate 39% among 2,300. shares compounds with TMEM16A inh. inhibition, % at 10 µM;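 active = mean duplicate percent inhibition, scaled so buffer wells are 0 and the reference blocker 100, over three buffer SD above buffer mean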
# TMEM16A Ca cntr – alters calcium mobilization in TMEM16A HEK293 cells, counter-screen; shares compounds with TMEM16A inh; TMEM16A/YFP HEK293, Fluo4 calcium mobilization; calcium response (% of ionomycin), % at 10 µM; hit rate 2% among 2,300; AID 652231;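 active = duplicate-averaged calcium signal over 20% of the ionomycin maximum, relative to buffer baseline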;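 also: each well's signal is peak minus trough fluorescence divided by its pre-addition baseline; 0% = buffer wells and 100% = ionomycin wells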
# Parental YFP cnt – counter-screen for TMEM16A inhibitors: effect in parental YFP-HEK293 cells; shares compounds with TMEM16A inh; iodide YFP quench, ionomycin; YFP ratio F(max-min)/F0 at 10 µM; 2,300 tested, under 10 active;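 active = yellow fluorescent protein signal ratio exceeding the buffer control mean by over 5 SD of those controls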;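 also: ratio is mean of duplicate wells from kinetic YFP trace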
# ClC-1 rat inh – blocks the rat ClC-1 voltage-dependent chloride channel | shares compounds with TMEM16A inh | CHO ClC-1-YFP, iodide influx fluorescence quench; iodide control reads 0, buffer control 100 | ratio percent, % at 10 µM | 2,300 tested, under 10 active;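 active = duplicate-mean ratio percent above the mean of iodide-only control wells, which defines zero, plus 5 of their SD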;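 also: higher percent means stronger block of ClC-1 iodide influx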
# Numbers without * were called inactive; i = inactive; . = no result shown. In the library only some 1.5% were active in any assay of this set; here they are far more common.
SMILES,TMEM16A act,TMEM16A inh,DAGLB inh,iPSC survival up,ABCB6 inh 2,TMEM16A reconf,TMEM16A Ca cntr,Parental YFP cnt,ClC-1 rat inh
COc1ccc(C(=O)C2CCN(S(=O)(=O)c3ccc4c(c3)OCCO4)CC2)cc1,i,100*,-3.6,1.3,99.0,22.5%*,i,-0.678,-6.0
O=C(Cc1ccc(NC(=O)C2CCN(C(=O)c3ccccc3)CC2)cc1)Nc1cccc(C(=O)N2CCCC2)c1,.,.,-9.5,-2.4,106.0,.,.,.,.
Cc1ccc(S(=O)(=O)N(Cc2c(F)cccc2Cl)C(=O)N2CCN(C)CC2)cc1,i,i,2.1,0.6,97.0,.,.,.,.
CCN(C)C1CN(Cc2cn(Cc3ccccc3)nn2)S(=O)(=O)C1 (stereo unspecified),.,.,.,-1.2,102.0,.,.,.,.
O=S(=O)(c1cccs1)N1CCN(CCOc2ccc(Cl)cc2)CC1,i,.,-4.3,0.1,94.0,.,.,.,.
CC1(C)CC2CC(C)(CN2S(=O)(=O)c2ccc(N)cc2)C1 (stereo unspecified),i,25*,-3.9,2.6,100.0,i,i,-0.92,-0.5
COC(=O)c1cn(CCOc2ccccc2OC)c2ccccc12,i,25*,-5.5,-2.5,95.0,i,i,-0.917,-17.5
CC12CC(c3ccccc3O1)N(C(=O)c1ccco1)C(=S)N2c1ccc(F)cc1 (stereo unspecified),i,i,-2.7,5.1,101.0,i,i,-1.23,3.5
CCn1cc(C(=O)NCCc2ccccc2)c(=O)c2cc(F)c(N3CCN(C)CC3)cc21,i,i,-0.6,-2.1,89.0,.,.,.,.
CCN(CC)CCCC(C)Nc1nccc2c(Cl)cccc12 (stereo unspecified),i,.,3.6,-2.5,100.0,.,.,.,.
O=C(CCNC(=O)c1ccccc1)NCCCc1ccccc1,i,.,1.1,0.1,97.0,.,.,.,.
CN(C)c1ccnc(SCc2ccccc2Cl)c1C#N,i,25*,-4.1,-0.6,97.0,i,i,-0.838,-8.0
CCOC(=O)c1ccc(NC(=O)CSc2ccc(-c3cccnc3)nn2)cc1,i,25*,-3.5,1.2,97.0,i,i,-1.13,-5.0
COc1cccc(-c2ccc3nnc(SCC(=O)N4CCOCC4)n3n2)c1,i,i,0.1,-0.5,99.0,.,.,.,.
CC(C)CN1C(=O)c2ccc(C(=O)Nc3ccncc3)cc2C1=O,i,25*,0.4,-0.9,100.0,27.0%*,i,-0.994,-18.0
CCc1nnc(NC(=O)CSc2nnc(-c3ccccc3OC)n2-c2ccccc2)s1,i,25*,3.8,1.3,95.0,i,i,-1.08,-10.5
CC1CCN(C(=O)C(NS(=O)(=O)c2cccc3nsnc23)c2ccccc2)CC1 (stereo unspecified),i,i,-0.8,-0.3,92.0,i,i,-1.35,-17.5
Cc1ncoc1C(=O)N1CCCC(CCC(=O)NCc2ccccc2F)C1 (stereo unspecified),i,i,0.9,-0.3,95.0,.,.,.,.
Cc1ccc(S(=O)(=O)c2c(C)nn(C(C)(C)C)c2OC(=O)C(C)(C)C)cc1,i,100*,-16.0,0.2,98.0,i,i,-0.988,-17.5
COCCNC(=O)c1ccc2c(=O)n(Cc3ccco3)c(SCC(=O)NC3CCCCC3)nc2c1,i,i,-1.8,0.9,93.0,i,i,-1.02,-5.5
CCOC(=O)c1ccc(NC(=O)c2ccc(CN3CCc4ccccc4C3)cc2)cc1,i,100*,-4.7,-0.4,96.0,16.0%*,i,-1.15,-8.0
O=C(CSc1nc2ncccc2[nH]1)Nc1ccccc1-c1ccccc1,i,i,0.1,-0.3,100.0,.,.,.,.
CCC(C)C(NC(=O)C1CCC(C)CC1)C(=O)Nc1cc(OC)ccc1OC (stereo unspecified),i,25*,-1.8,-2.9,96.0,i,i,-1.07,-6.5
Cc1ccc(C)c(CSc2nnc([C@@H](N)C(C)C)o2)c1,i,100*,-3.7,-4.1,85.0,i,i,-1.11,-1.5
CC(=O)NCCNc1nc2cc(-c3cc(F)ccc3C)sc2c(=O)n1C,.,.,.,1.5,95.0,.,.,.,.
SMILES,TMEM16A act,TMEM16A inh,DAGLB inh,iPSC survival up,ABCB6 inh 2,TMEM16A reconf,TMEM16A Ca cntr,Parental YFP cnt,ClC-1 rat inh
Cc1ccc(NC(=O)CSc2ncnc3ccccc23)cc1S(=O)(=O)N1CCCCC1,i,25*,-8.5,-1.7,95.0,16.5%*,i,-1.04,-23.5
CC(CNC(=S)Nc1cc(F)cc(F)c1)CSc1ccc(Cl)cc1 (stereo unspecified),i,25*,-5.6,0.1,89.0,43.5%*,i,-1.02,-15.5
CC(C)(C)c1ccc(-c2noc(CCC(=O)Nc3cccnc3)n2)cc1,i,100*,-6.7,-0.4,82.0,18.0%*,i,-0.923,-6.0
O=C(c1cc(COc2cccc3cccnc23)on1)N1CCC[C@H]1CO,.,.,-2.0,2.6,96.0,.,.,.,.
COc1ccc(OC)c(C=Nc2ccccc2-c2nc3ccccc3[nH]2)c1,i,i,-1.0,-2.5,102.0,.,.,.,.
COC(=O)c1cc(CSc2nc3ccccc3[nH]2)oc1C,i,25*,-0.8,-1.5,94.0,21.5%*,i,-0.744,-11.5
COc1ccc(OC)c(C2CC(=O)N3CN(c4cccc(Cl)c4C)CSC3=C2C#N)c1 (stereo unspecified),i,i,4.1,1.4,99.0,.,.,.,.
COc1cc(NC(=O)c2ccnc(N)c2)cc(C(=O)Nc2cccc(C(F)(F)F)c2)c1,i,i,4.3,-4.1,98.0,.,.,.,.
CCCCNC(=S)Nc1ccc(Cl)cc1,i,i,-4.4,-1.4,100.0,.,.,.,.
COc1ccccc1-c1noc(CCC(=O)Nc2cccc(C(F)(F)F)c2)n1,i,100*,-2.1,-0.2,93.0,i,i,-1.29,-2.5
CC(=O)Nc1ccc(NC(=O)Nc2cccc(Cl)c2)cc1,i,i,0.3,0.4,96.0,.,.,.,.
N#CC1=C(N)NC(SCC(=O)c2ccc(Br)cc2)=C(C#N)C12CCCCC2,i,100*,0.8,0.1,93.0,53.0%*,i,-0.808,-23.0
CC1CC(C)CN(C(=O)c2cccc(N3C(=O)c4ccccc4C3=O)c2)C1 (stereo unspecified),i,.,-2.4,0.4,99.0,.,.,.,.
O=C(CN1C(=O)C2CCCCC2C1=O)Nc1ccc(OC(F)F)c(Cl)c1 (stereo unspecified),i,.,-3.4,-1.6,102.0,.,.,.,.
COc1cc(C(=O)Oc2cccc(Nc3ncnc4ccccc34)c2)cc(OC)c1OC,i,100*,-1.7,1.3,89.0,21.5%*,i,-1.13,-22.0

# Compound activity: PubChem BioAssay, several laboratories
